# Test results as given in publication PMC10668032, “Altered binding affinity of SIX1-Q177R correlates with enhanced WNT5A and WNT pathway effector expression in Wilms tumor”.
# In all, about 33,000 sequences were measured (“e-score”: median about -0.053, highest 2% from about 0.38 on). The list comes from a sample in which the highest values are over-represented; it also holds similar and randomly drawn sequences.
# Molecular target: T1, SIX1 homeodomain (reference allele) (human, UniProt Q15475 108-198)
# T1 sequence: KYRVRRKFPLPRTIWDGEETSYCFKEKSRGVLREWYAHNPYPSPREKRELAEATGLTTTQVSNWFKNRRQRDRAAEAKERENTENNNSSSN
# Experiment: universal protein binding microarray; Universal all-10-mer PBM (8x60K, AMADID 030236), 300 nM GST-tagged protein, Alexa Fluor 488 anti-GST; buffer, salt, pH and temperature not stated (as in Berger); high values mean tight binding
# Settings: protein: ivt; tags: N-terminal GST; dsDNA, one strand shown
# How it was run: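 Homeodomains carrying a GST tag were produced by in vitro transcription/translation, then quantified by anti-GST western blot against a recombinant GST standard curve. Duplicate applications at 300 nM final concentration were made to universal 'all 10-mer' protein binding microarrays in 8×60K format. The Universal PBM Analysis Suite was used to express binding as 8-mer E-scores.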
row,Sequence,binding signal [E-score]
1,ATACTAGC,0.245 ± 0.0797
2,AATACTTG,0.151 ± 0.0521
3,ACCCTATC,0.346 ± 0.0051
4,GGATCCCA,0.37 ± 0.0601
5,ATCGTCAC,0.279 ± 0.00711
6,ATCGCCTC,0.216 ± 0.0033
7,ATTCAATA,0.161 ± 0.0419
8,GCTATCAC,0.357 ± 0.0605
9,AATACCAG,0.306 ± 0.0188
10,AAGGATAG,0.195 ± 0.0349
11,CGATCAGA,0.192 ± 0.0121
12,AGTTGGTG,0.191 ± 0.00358
13,ACCCGGAG,0.194 ± 0.0529
14,ATAGCTAT,0.27 ± 0.0878
15,TGGCATAA,0.177 ± 0.0236
16,ATACCAGC,0.3035 ± 0.00134
17,GTATAGAA,0.215 ± 0.0496
18,TATTAAAA,0.18 ± 0.0684
19,GTGGATAA,0.2486 ± 0.00124
20,GCGTATCC,0.369 ± 0.00641
21,ATCAGTGG,0.261 ± 0.0178
22,CAATACCG,0.354 ± 0.0156
23,ACAGGATA,0.236 ± 0.0392
24,GTATTGAA,0.213 ± 0.0401

row,Sequence,binding signal [E-score]
1,GGAGATCC,0.374 ± 0.0453
2,CCGTGATA,0.348 ± 0.0248
3,GCATCTCA,0.186 ± 0.00338
4,CCCTGATC,0.33 ± 0.0305
5,GAATCCCC,0.23 ± 0.0451
6,ATAGGGTG,0.161 ± 0.00687
7,ACTATATC,0.367 ± 0.0339
8,ACACCCCG,0.353 ± 0.0394
9,GATGATAC,0.484 ± 0.00743
10,ATGTATAC,0.325 ± 0.0321
11,AGTATCAG,0.46 ± 0.0186
12,CTCCGGTA,0.244 ± 0.0299
13,GATCACCA,0.334 ± 0.0295
14,ATATTAGG,0.257 ± 0.0151
15,TCAGCTCA,0.162 ± 0.0286
16,TCCCCTCA,0.175 ± 0.0645
17,AAATATCC,0.271 ± 0.0279
18,AGCCGGAT,0.382 ± 0.0208
19,ACGATCAT,0.186 ± 0.0246
20,AAGGATAT,0.365 ± 0.0541
21,AGGATACA,0.337 ± 0.0073
22,ATCGGACC,0.229 ± 0.0739
23,GTATTGTA,0.272 ± 0.0188
24,ACCTATCC,0.262 ± 0.0365

row,Sequence,binding signal [E-score]
1,GATCAAGA,0.191 ± 0.0318
2,CTCATATC,0.31 ± 0.0778
3,CTGGGATA,0.266 ± 0.0214
4,GCCGGATA,0.409 ± 0.0137
5,ACTCGTAT,0.205 ± 0.0218
6,TCGCGACA,0.193 ± 0.0437
7,ATCATCAA,0.199 ± 0.0117
8,GGATACGA,0.36 ± 0.00395
9,TACCCCAA,0.174 ± 0.0539
10,CGAGGATC,0.333 ± 0.023
11,GTATCAGA,0.466 ± 0.0136
12,ATCAAACC,0.261 ± 0.00716
13,GCATAATA,0.187
14,TCATCCGA,0.255 ± 0.0149
15,GATCCCGA,0.377 ± 0.0296
16,ATCCCCTC,0.387 ± 0.0304
17,GATATCGC,0.468 ± 0.0155
18,CCGGTGTC,0.431 ± 0.0182
19,ACTGACAC,0.335 ± 0.01
20,GCTGTATA,0.232 ± 0.0591
21,AGGTATTA,0.385 ± 0.0849
22,CGACACCC,0.439 ± 0.0379
23,TGATATCA,0.48 ± 0.0111
24,TATATGGA,0.207 ± 0.0193

row,Sequence,binding signal [E-score]
1,AGAACATA,0.152 ± 0.0261
2,CATATCTA,0.322 ± 0.0223
3,CGTGTCAC,0.1957 ± 0.000728
4,CGGTATGA,0.225 ± 0.00643
5,ACCCGTAT,0.391 ± 0.00477
6,ATCGCTCG,0.199 ± 0.0182
7,CCGACCCA,0.155 ± 0.0833
8,GATAGTAA,0.221 ± 0.00274
9,GGTTATCA,0.21 ± 0.00931
10,CGATCACG,0.251 ± 0.0416
11,GGGGGATA,0.4424 ± 0.00147
12,AGGATCGG,0.32 ± 0.0208
13,AATACCCA,0.2902 ± 0.00209
14,ATCTTACC,0.296 ± 0.0402
15,ATATGGCG,0.223 ± 0.0647
16,CGTATTGA,0.23 ± 0.0207
17,GTATCTAA,0.374 ± 0.0214
18,ATGCACTA,0.159 ± 0.065
19,GTAGATAC,0.289 ± 0.0214
20,GATAGCAA,0.202 ± 0.0434
21,ACCGTATC,0.449 ± 0.00906
22,TCGGATCA,0.4385 ± 0.00286
